This note sets out measurements from PubChem BioAssay.

The test system of assay [1] is TRPC4 beta (transient receptor potential cation channel C4), mouse. The assay can be described thus: activators of mouse TRPC4 channel, confirmation, cell-based, Fluo4 calcium, HEK293 TRPC4beta/mu-opioid, duplicates, 10 µM (AID 2426). Conditions: Fluo4 calcium fluorescence, at 10 µM; stronger effect = higher value.
Assay [2] relates to transient receptor potential cation channel C4 beta (TRPC4), mouse. The assay is described as follows: activators of mouse TRPC4 channel, confirmation, cell-based, second round, Fluo4, HEK293 TRPC4beta/mu-opioid, 1 µM (AID 2461;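 active = primary screen active and over 50% activation in each of two duplicate runs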). The following applies: Fluo4 calcium fluorescence, at 1 µM; stronger effect = higher value.
In assay [3] the test system is TRPC4 (transient receptor potential cation channel C4 beta), mouse. The assay can be described thus: positive allosteric modulators of mouse TRPC4, confirmation, cell-based, second round, Fluo-4, HEK293 TRPC4beta/mu-opioid, 1 µM (AID 2554;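 active = primary screen hit whose fluorescence ratio, in both repeats, exceeds the weak agonist control mean by 3 SD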). The following applies: DAMGO EC20, Fluo-4 calcium flux, at 1 µM; stronger effect = higher value. A general note: Calcium flux is commonly read through the fluorescence of an indicator in the cells.

In assay [4] the test system is TRPC4 beta (transient receptor potential cation channel C4), mouse. The assay can be described thus: positive allosteric modulators of mouse TRPC4, confirmation, cell-based, Fluo-4, HEK293 TRPC4beta/mu-opioid (AID 2555;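 active = primary screen hit whose calcium fluorescence ratio, in both repeats, exceeds the weak agonist control mean by 3 SD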). Conditions: DAMGO EC20, Fluo-4 calcium flux, at 10 µM; stronger effect = higher value.
Assay [5] concerns the target Short transient receptor potential channel 4 (Mus musculus) (UniProt Q9QUQ5). The assay can be described thus: inhibitors of mouse TRPC4 channel, confirmation, cell-based, Fluo4, HEK293 TRPC4beta/mu-opioid (AID 2636;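 active = calcium signal cut by more than 3 SD below the full-agonist control yet still positive, in both repeats and the earlier primary screen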). Conditions: DAMGO, Fluo4 calcium flux, at 10 µM; stronger effect = higher value.
The target is the same in assay [6]. The assay can be described thus: inhibitors of mouse TRPC4 channel, confirmation, cell-based, second round, Fluo4, HEK293 TRPC4beta/mu-opioid, 1 µM (AID 2637;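 active = calcium signal ratio cut to more than 3 SD under the fully stimulated control mean yet still positive, in both repeats and the primary screen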). The following applies: Fluo4 calcium flux, DAMGO, at 1 µM; stronger effect = higher value.
For assay [7] the target is unchanged. The assay is described as follows: mouse TRPC4 channel activators, dose response, cell-based, HEK293 TRPC4/mu-opioid, Fluo-4 calcium (AID 434937;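 active = primary screen activator hit with a dose response curve and TRPC4 channel activation at any tested dose; inactive = no activation, no dose response, or not a primary hit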).
Assay [8] has the same target. The assay can be described thus: TRPC4 positive allosteric modulators, dose response, cell-based, HEK293 TRPC4/mu-opioid, Fluo-4 calcium, EC20 DAMGO (AID 434941;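 active = earlier screen potentiator hit that boosts the TRPC4 ion channel at some dose, with a dose response; inactive = no potentiation, no dose response, or not a prior hit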;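 note: calcium entry triggered by an EC20 dose of DAMGO at the co-expressed mu-opioid receptor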).
Assay [9] shares this target. The assay can be described thus: mouse TRPC4 channel inhibitors, dose response, cell-based, HEK293 TRPC4/mu-opioid, Fluo-4 calcium (AID 434942;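 active = primary screen inhibitor hit that blocks the TRPC4 channel at some tested dose, yielding a dose curve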).
In assay [10] the target is Short transient receptor potential channel 6 (Mus musculus) (UniProt Q61143). The assay is described as follows: inhibition of mouse TRPC6 channel, confirmation, selectivity assay for TRPC4 inhibitor project, cell-based, HEK293, membrane potential dye, duplicate (AID 434948;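 active = active in primary screen and both duplicates, each dropping signal beyond three positive-control SD with fluorescence still positive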). The following applies: HEK293 TRPC6, membrane potential dye fluorescence, at 10 µM, stimulated with maximal-effect acetylcholine; stronger effect = higher value.

The target is the same in assay [11]. The assay can be described thus: activation of mouse TRPC6 channel, confirmation, selectivity assay for TRPC4 activator project, cell-based, HEK293, membrane potential dye, duplicate (AID 434950;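 active = membrane potential signal rise above negative control mean plus 3 SD in both duplicates, also active in the earlier TRPC4 screen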). The following applies: HEK293 TRPC6, membrane potential fluorescence, at 10 µM; stronger effect = higher value.
For assay [12] the target is unchanged. The assay can be described thus: TRPC6 potentiation by TRPC4 potentiator hits, confirmation, selectivity assay for TRPC4 potentiator project, HEK293 cells, membrane potential dye, duplicate (AID 434952;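 active = compound raising the membrane signal above positive-control mean plus 3 SD in both repeats, and a primary screen hit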). The following applies: HEK293 TRPC6, membrane potential dye fluorescence, at 10 µM, maximal acetylcholine added after compound; stronger effect = higher value.
Assay [13] has as its target Short transient receptor potential channel 4 (Mus musculus) (UniProt Q9QUQ5). The assay can be described thus: calcium flux activators in TRPC4/5HT1a cells, counter-screen for TRPC4 activator project, cell-based, second counter screen, HEK293 TRPC4/5HT1a, Fluo-4 (AID 434977;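 active = calcium signal rise above buffer-control mean plus 5 SD in both duplicates, and also a hit in the primary screen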). Conditions: Fluo-4 calcium flux, at 10 µM; stronger effect = higher value.
Assay [14] in a line: calcium flux inhibitors in TRPC4/5HT1a cells, confirmation, counter-screen for TRPC4 inhibitor project, cell-based, second counter screen, HEK293 TRPC4/5HT1a, Fluo-4 (AID 434978;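 active = primary screen active whose calcium signal fell more than 3 SD beyond the full-serotonin control mean in both duplicate plates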;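 for outcome: serotonin given first at submaximal then at maximal dose after compound preincubation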). Conditions: Fluo-4 calcium flux, at 10 µM, serotonin added to trigger calcium flux; stronger effect = higher value.
Assay [15] deals with TRPC4 (mouse), co-expressed with 5HT1a in HEK293. The assay is described as follows: calcium flux potentiators in TRPC4/5HT1a cells, confirmation, counter-screen for TRPC4 potentiator project, cell-based, second counter screen, HEK293 TRPC4/5HT1a, Fluo-4 (AID 434979;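 active = signal rise over 3 SD above mean of control wells given weak agonist, in both repeats and first screen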). The following applies: Fluo-4 calcium flux, at 10 µM, serotonin added at its EC20 dose; stronger effect = higher value.
Assay [16] is described as follows: calcium flux activation in mu-opioid HEK293 cells, confirmation, counter-screen for TRPC4 activator project, cell-based, HEK293 mu-opioid receptor line (AID 449723;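 active = hit in primary screen, with calcium signal over 5 SD above buffer well mean in both duplicates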;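 note: counter screen cells carry the mu-opioid receptor alone and lack TRPC4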). Conditions: Fluo-4 calcium fluorescence, at 10 µM; stronger effect = higher value.
Assay [17] can be described thus: calcium flux enhancement in mu-opioid HEK293 cells, confirmation, counter-screen for TRPC4 allosteric potentiator project, cell-based, HEK293 mu-opioid receptor line (AID 449724;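 active = calcium signal rise more than 3 SD above the low-dose agonist control mean, in both duplicate plates and the primary screen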;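 note: HEK293 cells carrying mu-opioid receptor only with no TRPC4 channel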). Conditions: Fluo-4 calcium flux, at 10 µM, compound added before EC20 DAMGO stimulus; stronger effect = higher value.

The structures appear in SMILES notation. For some of these results: Measured potencies and affinities stand elsewhere. Activity calls are given as the source filed them.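 Rule for the calls, unless noted: active = fluorescence ratio normalized to control raised more than 50% in primary screen plus both repeat runs; inactive = the rest.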

Sequence of Short transient receptor potential channel 4 (Mus musculus) (Q9QUQ5 whole entry, looked up): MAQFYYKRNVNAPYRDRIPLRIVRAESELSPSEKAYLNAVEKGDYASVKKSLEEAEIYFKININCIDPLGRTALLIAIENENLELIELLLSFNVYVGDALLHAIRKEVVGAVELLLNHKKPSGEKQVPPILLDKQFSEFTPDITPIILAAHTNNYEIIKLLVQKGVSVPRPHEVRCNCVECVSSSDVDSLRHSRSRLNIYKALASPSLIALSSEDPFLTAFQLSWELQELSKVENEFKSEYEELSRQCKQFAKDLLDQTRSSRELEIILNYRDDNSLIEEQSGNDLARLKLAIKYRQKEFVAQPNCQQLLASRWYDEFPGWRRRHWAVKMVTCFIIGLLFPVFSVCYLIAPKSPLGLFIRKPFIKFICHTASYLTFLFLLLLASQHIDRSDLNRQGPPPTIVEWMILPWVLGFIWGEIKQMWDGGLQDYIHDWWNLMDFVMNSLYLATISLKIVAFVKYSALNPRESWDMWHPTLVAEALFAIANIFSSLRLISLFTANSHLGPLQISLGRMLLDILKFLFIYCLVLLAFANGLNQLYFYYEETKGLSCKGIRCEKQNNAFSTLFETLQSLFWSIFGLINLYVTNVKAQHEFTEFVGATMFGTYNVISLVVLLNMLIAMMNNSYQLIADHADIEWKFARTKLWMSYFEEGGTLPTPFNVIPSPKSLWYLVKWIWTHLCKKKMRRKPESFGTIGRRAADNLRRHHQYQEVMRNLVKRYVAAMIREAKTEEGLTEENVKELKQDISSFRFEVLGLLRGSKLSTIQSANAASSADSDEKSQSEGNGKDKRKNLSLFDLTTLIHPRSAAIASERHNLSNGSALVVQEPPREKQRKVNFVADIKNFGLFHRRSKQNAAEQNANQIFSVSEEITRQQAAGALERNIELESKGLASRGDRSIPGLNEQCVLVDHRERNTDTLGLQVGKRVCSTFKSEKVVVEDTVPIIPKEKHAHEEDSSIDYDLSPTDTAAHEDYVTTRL
Sequence of Short transient receptor potential channel 6 (Mus musculus) (Q61143 whole entry, looked up): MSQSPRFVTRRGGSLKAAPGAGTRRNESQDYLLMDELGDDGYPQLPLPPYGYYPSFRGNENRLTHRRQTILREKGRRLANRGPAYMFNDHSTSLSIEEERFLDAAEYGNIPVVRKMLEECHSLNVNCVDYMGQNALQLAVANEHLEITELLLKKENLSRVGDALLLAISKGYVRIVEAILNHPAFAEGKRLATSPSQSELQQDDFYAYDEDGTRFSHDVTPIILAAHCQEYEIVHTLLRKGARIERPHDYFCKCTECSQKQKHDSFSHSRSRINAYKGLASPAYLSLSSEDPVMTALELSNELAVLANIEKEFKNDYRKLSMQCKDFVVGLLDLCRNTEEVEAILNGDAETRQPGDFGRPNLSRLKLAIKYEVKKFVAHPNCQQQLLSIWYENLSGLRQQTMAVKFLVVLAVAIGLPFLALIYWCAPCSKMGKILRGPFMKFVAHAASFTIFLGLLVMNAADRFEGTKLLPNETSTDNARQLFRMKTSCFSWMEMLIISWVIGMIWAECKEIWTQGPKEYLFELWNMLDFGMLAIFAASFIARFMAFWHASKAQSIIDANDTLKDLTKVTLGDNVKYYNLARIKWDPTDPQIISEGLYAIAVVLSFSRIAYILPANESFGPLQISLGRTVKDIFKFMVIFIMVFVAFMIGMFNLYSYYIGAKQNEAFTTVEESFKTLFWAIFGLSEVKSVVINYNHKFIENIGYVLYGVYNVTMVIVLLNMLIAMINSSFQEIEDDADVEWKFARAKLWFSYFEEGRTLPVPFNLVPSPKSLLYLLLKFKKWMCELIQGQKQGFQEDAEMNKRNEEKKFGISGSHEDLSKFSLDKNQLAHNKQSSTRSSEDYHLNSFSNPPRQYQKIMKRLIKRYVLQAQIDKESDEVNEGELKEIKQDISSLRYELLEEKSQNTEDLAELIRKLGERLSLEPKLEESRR

The inhibition is the drop in the measured response relative to a control, in per cent. Turning to `COc1cccc(N(C(=O)c2snc(C(N)=O)c2N)C(C(=O)NCC2CCCO2)c2ccc3ncccc3c2)c1` (stereo unspecified), the result in [1], in [2], in assay [3], in [4], in assay [6] and in assay [7] was inactive. Besides, the result in assay [8], in assay [9], in assay [10], in assay [11], in assay [12] and in [13] was inactive. Besides, the result in assay [14], in assay [15], in [16] and in assay [17] was inactive. In addition, the inhibition in assay [5] is 76% (active).

On to `CCn1c(C2CC(=O)N(Cc3ccccc3)C2)nc2ccccc21` (stereo unspecified), for which the outcome in assay [1], in assay [2], in [3], in [5], in assay [6] and in assay [7] was inactive. Moreover, the result in assay [8], in assay [9], in assay [10], in assay [11], in assay [12] and in assay [13] was inactive. The result in assay [14], in assay [16] and in [17] was inactive. Further, the potentiation in assay [4] was 11% (active); in assay [15] it was 23.9% (active).

Turning to `CN(CC(=O)Nc1ccc(F)cc1)C(=O)COC(=O)C1CCN(c2ccc(C(F)(F)F)cn2)CC1`, the result in assay [1], in [2], in assay [3], in [4], in [6] and in assay [7] was inactive. For the same compound, the result in assay [8], in assay [9], in assay [10], in assay [11], in assay [12] and in assay [13] was inactive. Besides, the outcome in assay [15], in assay [16] and in assay [17] was inactive. The inhibition was 70% (active) in assay [5] and 36.3% (active) in assay [14].

`N=c1c2c3c(sc2ncn1Cc1ccccc1)CCCC3`: the outcome in assay [1], in assay [2], in [3], in assay [4], in assay [5] and in assay [6] was inactive. Moreover, the result in assay [7], in assay [8], in [9], in assay [10], in assay [11] and in assay [12] was inactive. Besides, the outcome in assay [13], in [14], in assay [15], in assay [16] and in [17] was inactive.

As for `N#Cc1ccc(-c2ccccc2)nc1SCCN1CCOCC1`, the outcome in assay [1], in assay [2], in assay [3], in [4], in [5] and in [6] was inactive. The result in assay [7], in [8], in [9], in assay [10], in assay [11] and in [12] was inactive. Also, the result in assay [13], in assay [14], in [16] and in assay [17] was inactive. Besides, in assay [15], the potentiation is 17.3% (active).

For `Cn1c(N2CCC(C(N)=O)CC2)nc2c1c(=O)n(Cc1ccc(Br)cc1)c(=O)n2C`, the outcome in assay [1], in [2], in assay [3], in assay [4], in assay [5] and in assay [6] was inactive. Also, the result in [7], in [8], in [9], in assay [10], in [11] and in assay [12] was inactive. For the same compound, the outcome in assay [13], in [14], in [15], in assay [16] and in assay [17] was inactive.

In the case of `CCOC(=O)c1cnc(-n2nc(C)cc2C)nc1NC1CCCCC1`, the result in assay [1], in assay [2], in assay [3], in assay [4], in assay [5] and in assay [6] was inactive. Also, the outcome in assay [7], in assay [8], in [9], in assay [10], in assay [11] and in assay [12] was inactive. In addition, the outcome in [13], in assay [14], in assay [16] and in [17] was inactive. Also, the potentiation in assay [15] was 26.3% (active).

Take `O=C(NC1CCCC1)c1cc2ccccc2o1`: the outcome in assay [1], in assay [2], in assay [3], in assay [5], in [6] and in [7] was inactive. Further, the outcome in assay [8], in assay [9], in [10], in assay [11], in [12] and in assay [13] was inactive. The outcome in [14], in assay [16] and in assay [17] was inactive. The potentiation in assay [4] was 14% (active); in assay [15] it was 19.7% (active).
